Most compounds without a hit are left out; they make up all but 0.84% or so of the library.
PPARg SRC1 recr: PPARgamma-driven SRC-1 recruitment agonism. activation, % at 8 µM. P37231. 200,000 tested, 0.41% active. PPARgamma-SRC-1 coactivator recruitment biochemical assay; in the data active = activation above about 19%
Target sequence (P37231 whole entry, looked up): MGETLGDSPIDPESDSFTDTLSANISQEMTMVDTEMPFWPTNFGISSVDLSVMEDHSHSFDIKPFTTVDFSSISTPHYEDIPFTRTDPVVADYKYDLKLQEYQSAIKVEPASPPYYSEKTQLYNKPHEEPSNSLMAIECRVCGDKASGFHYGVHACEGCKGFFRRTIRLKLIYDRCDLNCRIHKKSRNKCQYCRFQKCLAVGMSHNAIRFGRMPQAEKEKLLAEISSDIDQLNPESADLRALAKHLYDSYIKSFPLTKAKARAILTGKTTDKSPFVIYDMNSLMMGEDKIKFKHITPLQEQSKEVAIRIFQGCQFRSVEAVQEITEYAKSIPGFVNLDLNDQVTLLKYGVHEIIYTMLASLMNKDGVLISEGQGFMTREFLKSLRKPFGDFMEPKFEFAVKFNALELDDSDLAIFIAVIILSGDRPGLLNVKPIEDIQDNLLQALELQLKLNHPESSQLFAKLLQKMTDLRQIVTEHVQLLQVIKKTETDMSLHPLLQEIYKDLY
PPARg SRC2 recr: PPARgamma-driven SRC-2 recruitment agonism; PPARgamma LBD-SRC-2 recruitment, biochemical; activation, % at 8 µM; 200,000 tested, 0.34% active; in the data active = activation above about 22%
SRC1 TRFRET art: counter-screen for PPARgamma SRC-1 recruitment agonists: TR-FRET artefact; TR-FRET detection artefact counter-screen, emission ratio; hits give high values; TR-FRET ratio at 8 µM; 99,000 tested, 0.34% active; AID 1051; in the data active = TR-FRET ratio above about 2300
TR-FRET SRC-2 ct: TR-FRET artefact, counter-screen to PPARgamma/SRC-2 agonist assay | hits give high values | 200,000 tested, 0.4% active | TR-FRET ratio at 8 µM
SRC3 TRFRET art: TR-FRET artefact, counter-screen to PPARgamma/SRC-3 agonist assay | PPARgamma/SRC-3 format; hits give high values | TR-FRET ratio at 8 µM | 99,000 tested, 0.39% active
PPARg SRC-3 ag: agonists of human PPARgamma SRC-3 coactivator recruitment. biochemical PPARgamma/SRC-3 coactivator recruitment assay. P37231. 200,000 tested, 0.26% active. AID 731. activation, % at 8 µM; in the data active = activation above about 23%
A number is an active result; n = inactive; x = no result given. Cut-off read from the data, not from the text of the source, unless noted: active = TR-FRET ratio above about 2000; inactive = the rest.

SMILES | PPARg SRC1 recr | PPARg SRC2 recr | SRC1 TRFRET art | TR-FRET SRC-2 ct | SRC3 TRFRET art | PPARg SRC-3 ag
CC(C)NC(=O)CC1C(=O)N(Cc2ccccc2)C(C)c2nc3ccccc3n21 (stereo not given) | n | n | n | n | n | n
COc1ccc(NC(=S)NN(C)C(=S)Nc2ccc(OC)cc2)cc1 | n | n | n | n | n | n
CC(C)(C)c1ccc(OCc2ccc(C(=O)N3CCOCC3)o2)cc1 | n | 25 | n | 2010 | n | n
O=C(COC(=O)c1ccc(Cl)c(S(=O)(=O)NCc2ccccc2)c1)NCC1CCCO1 (stereo not given) | n | n | n | n | n | n
CCCC(=O)NCCc1nc2cc([N+](=O)[O-])ccc2n1C | n | n | n | n | n | n
CCOC(=O)C1CCCN(S(=O)(=O)c2cc(Br)cc3c2N(C(=O)C2CC2)CC3)C1 (stereo not given) | 26 | n | n | n | n | n
O=C(Nc1ccc(S(=O)(=O)NCc2ccccc2)cc1)c1ccc(Br)o1 | n | n | x | n | x | n
CCOC(=O)N1CCN(C(=S)Nc2ccc3nc(N4CCN(CC)CC4)cc(C)c3c2)CC1 | n | n | n | n | n | n
CCCC(=O)NCc1ccc2c(c1)cc(C)n2C | n | n | x | n | x | n
COc1cc(C)c(NC(=S)NCCCN2CCOCC2)cc1OC | n | n | n | n | n | n
COc1ccccc1C(=O)NNC(=O)c1sccc1-n1cccc1 | n | n | n | n | n | n
O=C(OC1CCCCC1)c1ccc2c(c1)C1C=CCC1C(C(=O)O)N2 (stereo not given) | n | n | n | 2020 | n | n
CN(C)S(=O)(=O)c1ccc(C(=O)Nc2nc(-c3cccs3)cs2)cc1 | n | n | x | n | x | n
Cc1ccccc1NC(=S)N(CCN1CCCCC1)Cc1ccco1 | n | n | n | 2001 | n | n
CC(C)C(NC(=O)C(Cc1ccccc1)NC(=O)OCc1ccccc1)C(=O)O (stereo not given) | n | n | n | n | n | n
Cc1ccc(S(=O)(=O)N2CCOCC2)cc1NC(=O)CSc1nnc2cc(C)c3ccccc3n12 | n | n | n | n | n | n
CCN(CC)CCCNC(=O)c1ccc2c(SCC(=O)O)c3c(nc2c1)CCC3 | n | 23 | n | n | n | n
O=C(COC(=O)/C=C/c1ccco1)Nc1ccc(F)cc1Cl | n | n | n | n | n | n
COc1cccc(-c2ccc(C#N)c(SCC(=O)NCc3ccco3)n2)c1 | n | n | n | 1980 | n | n
CCOC(=O)c1c(NC(=O)Cc2cccs2)sc(C(=O)NC2CCCC2)c1C | n | n | x | n | x | 35
CS(=O)(=O)c1ccccc1-c1nnc(-c2ccc(Cl)cc2)o1 | n | n | n | n | n | n
CCc1ccc2c(c1)cc(CN(C(=S)Nc1ccc(Cl)cc1)C1CC1)c1nnnn12 | 48.3 | n | x | n | x | n
Cc1cc(C)n(-c2nc(SCC(=O)Nc3nccs3)c3c4c(sc3n2)COC(C)(C)C4)n1 | 19 | n | x | n | x | n
Cc1ccc(/C=C2\SC(N)=NC2=O)s1 | n | 24 | n | n | n | n
CN(C)c1ccc(/C=C/c2cc[n+](C)cc2)cc1 | n | n | x | n | x | n
SMILES | PPARg SRC1 recr | PPARg SRC2 recr | SRC1 TRFRET art | TR-FRET SRC-2 ct | SRC3 TRFRET art | PPARg SRC-3 ag
CCCCOc1ccc(C(=O)N/C(=C/C=C/c2ccccc2)C(=O)O)cc1 | n | n | n | n | n | 30
O=C(Nc1ccc(N2CCCCC2)cc1)c1cncc(Br)c1 | 20 | n | x | n | x | n
O=C(CSc1ncnc2c1cnn2CCc1ccccc1)Nc1cccc(C(F)(F)F)c1 | n | n | x | n | x | n
CC(C)(C)C1CCc2c(sc(NC(=O)CSc3nnc(-c4ccccc4)o3)c2C#N)C1 (stereo not given) | n | n | n | 1982 | n | n
Cc1ccc(S(=O)(=O)c2c(C)cc(C)nc2N2CCCC2)cc1 | n | n | n | n | n | n
Cc1cc2nnc(SCC(=O)Nc3cc(S(=O)(=O)N4CCOCC4)ccc3Cl)n2c2ccccc12 | n | n | n | n | 2297 | n
O=C(NCc1ccccn1)c1cc(-c2ccc(-c3ccccc3)cc2)nc2ccccc12 | n | n | n | n | 2387 | n
CCOC(=O)c1sc(N2C(=O)C(O)=C(C(=O)c3ccco3)C2c2ccccc2)nc1C (stereo not given) | n | n | x | n | x | n
O=C(Nc1nc(-c2cccs2)cs1)c1ccc(S(=O)(=O)N2CCCC2)cc1 | n | n | x | 2064 | x | n
Cc1ccc2cc(C#N)c(SCC(=O)NNC(=O)Cc3ccccc3)nc2c1 | n | n | n | n | n | n
CCCNC(=O)NC1CCCc2ccccc21 (stereo not given) | n | n | n | n | n | n
COc1c(OC)c(O)c2c(=O)cc(-c3c(O)cccc3O)oc2c1OC | 21 | n | n | n | n | n
Cc1ccc(OC(=O)C2c3ccccc3Oc3ccccc32)cc1C | n | n | n | n | n | n
C=CCn1c(SCC(=O)NCc2ccc3c(c2)OCO3)nc2scc(-c3ccccc3)c2c1=O | n | n | x | 1974 | x | n
Cc1cc(SCC(=O)Nc2cccc(S(=O)(=O)N3CCOCC3)c2)nc2ccccc12 | n | n | n | n | 2197 | n
CSc1ncccc1C(=O)OCC(=O)C(C)(C)C | n | n | n | n | n | n
CCN1/C(=C\C(=S)Nc2ccccc2)Sc2ccccc21 | n | n | 3876 | 2548 | 3725 | n
CCc1nn(CC(=O)NCCCN(CC)Cc2ccccc2)c(=O)c2cc3sccc3n12 | n | n | x | 2044 | x | n
CC(C)(C)c1ccc(C(=O)NCC(=O)OCC(=O)c2ccc3c(c2)-c2ccccc2C3)cc1 | n | n | 2576 | 2064 | n | n
COc1cc(CNc2ccc(N3CCCC3)cc2)cc(Cl)c1OC | n | n | n | n | n | n
COc1cc(-c2nc3ccccn3c2/N=C/c2cccc(OC)c2O)ccc1O | n | n | n | 2175 | n | n
CCN(CC)S(=O)(=O)c1ccc(NC(=O)COC(=O)CNS(=O)(=O)/C=C/c2ccccc2)cc1 | n | n | n | n | n | n
CC(C)NOC(=O)c1ccc(Cl)cc1 | n | n | n | n | n | n
O=c1cc(Cn2ccnc2)c2cc3c(cc2o1)CCC3 | n | n | x | n | x | 29
O=C(COC(=O)CCSc1ccc(Cl)cc1)NCc1ccco1 | n | n | n | n | n | n
SMILES | PPARg SRC1 recr | PPARg SRC2 recr | SRC1 TRFRET art | TR-FRET SRC-2 ct | SRC3 TRFRET art | PPARg SRC-3 ag
COc1cc2cccc(OC)c(=O)c2c(O)c1OC | n | n | n | n | n | n
CC1(C)CC(=O)c2cc3c(N)c(C(=O)NCc4ccccc4)sc3nc2C1 | n | n | x | n | x | n
Nc1ccc2c(c1)Cc1cc([N+](=O)[O-])ccc1-2 | n | n | n | 2054 | n | n
O=C(Cc1cccs1)Nc1ccc(-c2nnc(-c3ccccc3)o2)cc1 | 21 | n | x | n | x | n
CCN1/C(=C/c2ccc3cc(C)ccc3[n+]2CC)Sc2cc(C)ccc21 | n | n | n | n | n | n
COc1ccc(NCCNc2ccc(OC)cc2)cc1 | 20 | n | x | n | x | n
c1csc(Cc2nn3c(-c4n[nH]c5c4CCC5)nnc3s2)c1 | 20 | n | x | n | x | n
